According to PubChem BioAssay (NCATS):
“And” between values parts separate entries of the source, which are not always exact repeats. Equal entries are not always repeated. Records with an inconclusive call do not appear. The source made the active and inactive calls. Unless noted, the call rests on the fitted dose curve; in most records, active means well fitted curve in the direction sought with a large enough effect; inconclusive means small, poorly fitted or top-dose-only effect, or another doubt; inactive means no such curve, though single readings can be large; an effect the other way counts as inactive or inconclusive.

What was measured:
[1] = Cell Viability - SK-N-SH (AID 435; calls by dose curve; further: potency means the concentration at half of the fitted maximal effect); details: SK-N-SH neuroblastoma cell viability qHTS
Method in brief: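 CellTiter-Glo ATP luminescence, 20 min RT read; cells pre-plated 5 hr, compound 40 hr at 37 °C, 1500 cells/well, complete medium. Normalized DMSO = 0, 100 uM tamoxifen = 100% inhibition; Hill-fit AC50.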

[2] = Cellular Toxicity (caspase-3) Jurkat (AID 655); details: Jurkat caspase-3 activation, luminescence; caspase-3 activation: at 92.2 µM (top of the series), DMSO = 0%, tamoxifen = 100%;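 further: cells exposed to compound for 16 h at 37 °C before reading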
Method in brief: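 Luminescent caspase-3/7 readout (aminoluciferin substrate cleavage) in human T-cell leukemia Jurkat cells after 16 hr compound exposure. Concentration-response normalized to DMSO and 100 uM tamoxifen; AC50 by standard Hill equation.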

[3] = Cell Viability - LYMP2-001 (AID 921); details: LYMP2-001 lymphoblastoid cell viability; series mostly up to 92.2 µM;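 further: 0% = DMSO only and full inhibition = tetraoctylammonium bromide control wells; nearly all actives have a fitted effect of over 70% in size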
Method in brief: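 CellTiter-Glo luminescence (intracellular ATP) after 24 hr compound exposure at 37 C, 2500 lymphoblastoid cells/well in complete medium. AC50 fitted with standard Hill equation; tetraoctylammonium bromide positive control.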

[4] = Cell Viability - LYMP2-004 (AID 966); details: LYMP2-004 lymphoblastoid cell viability, qHTS; series mostly up to 92.2 µM;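 further: plate controls were DMSO only for no effect and tetraoctylammonium bromide control for full effect; nearly all actives have a fitted effect of over 65% in size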
Method in brief: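 Luminescent ATP read-out (CellTiter-Glo, 30 min RT) after 24 hr compound exposure at 37 C; 2500 lymphoblastoid cells/well, complete medium. Decrease in ATP = cytotoxicity; AC50 from standard Hill model.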

[5] = Cell Viability - LYMP2-009 (AID 968); details: LYMP2-009 lymphoblastoid cell viability; series mostly up to 92.2 µM;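 further: 0% = DMSO alone and the full-kill end = tetraoctylammonium bromide at 92 µM; nearly all actives have a fitted effect of over 55% in size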
[6] = Cell Viability - LYMP2-011 (AID 969); details: LYMP2-011 lymphoblastoid cells viability; series mostly up to 92.2 µM;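 further: cells exposed to compound for 24 hours; 0% = DMSO only and full inhibition = 92 µM tetraoctylammonium bromide; nearly all actives have a fitted effect of over 60% in size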
Method in brief: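 Luminescent ATP read-out (CellTiter-Glo, 30 min RT) after 24 hr compound exposure at 37 C in human lymphoblastoid cells, 2500 cells/well. Decreasing ATP indicates cytotoxicity; AC50 from standard Hill fit.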

[7] = Cell Viability - LYMP2-021 (AID 974); details: LYMP2-021 lymphoblastoid cells viability; series mostly up to 92.2 µM;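 further: compound exposure lasts 24 hours at 37 °C; on the % scale 0 is the no-effect control and ±100 the full control effect; nearly all actives have a fitted effect of over 55% in size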
Method in brief: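 ATP luminescence (CellTiter-Glo, 30 min RT) after 24 h compound exposure at 37 C; 2500 human lymphoblastoid cells/well, 5 h settle beforehand. Cytotoxicity = concentration-dependent ATP drop, AC50 by Hill fit.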

[8] = Cell Viability - LYMP2-008 (AID 980); details: LYMP2-008 lymphoblastoid cell viability, qHTS; series mostly up to 92.2 µM; further: on the % scale 0 is the no-effect control and ±100 the full control effect; nearly all actives have a fitted effect of over 60% in size
Method in brief: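 Luminescent ATP read-out (CellTiter-Glo, 30 min RT) after 24 hr compound exposure at 37 C of human lymphoblastoid cells in complete medium. Decrease in ATP taken as cytotoxicity; AC50 derived by standard Hill fit of qHTS concentration-response data.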

[9] = Cell Viability - LYMP2-012 (AID 982); details: LYMP2-012 lymphoblastoid cell viability qHTS; series mostly up to 92.2 µM;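 further: cellular ATP by luciferase luminescence where a drop means cytotoxicity; cells exposed to compound for one day before reading; 0% = DMSO only and full loss = 92 µM tetraoctylammonium bromide; nearly all actives have a fitted effect of over 55% in size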
[10] = Cell Viability - LYMP2-020 (AID 986); details: series mostly up to 92.2 µM;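 further: plate controls were DMSO only for no effect and tetraoctylammonium bromide at 92 µM for full effect; nearly all actives have a fitted effect of over 55% in size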
Method in brief: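 qHTS, 2500 cells/well; 5 hr then 24 hr compound exposure, 37 C; CellTiter-Glo luminescence after 30 min RT; ATP decrease taken as cytotoxicity; AC50 via Hill equation; tetraoctylammonium bromide positive control.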

[11] = biological target: Glucocorticoid receptor (Homo sapiens) (UniProt P04150); experiment: qHTS assay for small molecule agonists of glucocorticoid receptor signaling (AID 588532; active means well fitted curve in the direction sought with a large enough effect in the signal ratio, with a control signal flat; the % refers to the signal ratio;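 further: 100% = dexamethasone at 0.1 µM and 0% = DMSO only wells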); details: HeLa MMTV-bla, beta-lactamase ratio, agonist, 18 h; stronger effect = higher value; percent of dexamethasone control, DMSO zero
Chain of Glucocorticoid receptor (Homo sapiens) (P04150 whole entry, looked up): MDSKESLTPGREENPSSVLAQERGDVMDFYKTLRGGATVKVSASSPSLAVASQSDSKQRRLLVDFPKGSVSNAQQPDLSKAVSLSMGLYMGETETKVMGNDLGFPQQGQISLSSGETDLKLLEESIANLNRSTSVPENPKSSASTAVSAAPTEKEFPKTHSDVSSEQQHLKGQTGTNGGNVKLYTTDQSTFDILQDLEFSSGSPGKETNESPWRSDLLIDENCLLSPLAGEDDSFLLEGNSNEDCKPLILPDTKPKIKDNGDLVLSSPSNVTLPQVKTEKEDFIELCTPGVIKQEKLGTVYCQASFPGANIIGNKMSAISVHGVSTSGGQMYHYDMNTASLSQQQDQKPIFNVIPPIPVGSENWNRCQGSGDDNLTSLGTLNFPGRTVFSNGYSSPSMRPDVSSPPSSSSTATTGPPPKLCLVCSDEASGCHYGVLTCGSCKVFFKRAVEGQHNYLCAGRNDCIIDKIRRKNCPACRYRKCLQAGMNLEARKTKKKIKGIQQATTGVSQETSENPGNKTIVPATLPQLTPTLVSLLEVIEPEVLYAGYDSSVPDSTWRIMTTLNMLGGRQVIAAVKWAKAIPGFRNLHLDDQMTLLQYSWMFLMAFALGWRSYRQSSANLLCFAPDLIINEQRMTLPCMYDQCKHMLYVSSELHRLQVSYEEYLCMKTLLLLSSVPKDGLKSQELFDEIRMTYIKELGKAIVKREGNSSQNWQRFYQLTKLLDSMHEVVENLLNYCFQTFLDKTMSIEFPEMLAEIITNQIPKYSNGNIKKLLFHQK
Method in brief: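 MMTV-bla HeLa beta-lactamase reporter cells in 1% charcoal/dextran FBS medium, compounds up to 92 uM for 18 h at 37 C, CCF4 readout; normalized to 0.1 uM dexamethasone (100%), EC50 and efficacy from Hill fits.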

[12] = biological target: Peroxisome proliferator-activated receptor gamma (Homo sapiens) (UniProt P37231); experiment: qHTS assay for small molecule agonists of peroxisome proliferator-activated receptor gamma signaling (AID 588536; active means well fitted curve in the direction sought with a large enough effect in the signal ratio, with a control signal flat, not every such curve was filed as active; the % refers to the signal ratio;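 further: 0% = DMSO basal wells and 100% = rosiglitazone at 2 µM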); details: HEK293 PPARg-UAS-bla, beta-lactamase ratio, 16 h, percent of rosiglitazone response, DMSO as zero; series mostly up to 76.7 µM
Chain of Peroxisome proliferator-activated receptor gamma (Homo sapiens) (P37231 whole entry, looked up): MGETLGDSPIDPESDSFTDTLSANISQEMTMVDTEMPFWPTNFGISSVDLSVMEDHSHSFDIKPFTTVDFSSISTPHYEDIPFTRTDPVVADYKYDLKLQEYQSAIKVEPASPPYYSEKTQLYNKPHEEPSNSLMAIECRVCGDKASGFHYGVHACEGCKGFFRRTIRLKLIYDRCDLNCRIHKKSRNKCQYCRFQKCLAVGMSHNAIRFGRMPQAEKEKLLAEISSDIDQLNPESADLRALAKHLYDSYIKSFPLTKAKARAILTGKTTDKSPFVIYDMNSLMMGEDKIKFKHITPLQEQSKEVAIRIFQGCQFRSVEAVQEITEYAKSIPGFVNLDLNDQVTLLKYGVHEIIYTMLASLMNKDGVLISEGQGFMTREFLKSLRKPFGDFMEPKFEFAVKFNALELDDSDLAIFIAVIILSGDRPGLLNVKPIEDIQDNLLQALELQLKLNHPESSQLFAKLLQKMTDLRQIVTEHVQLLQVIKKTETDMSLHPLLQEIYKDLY
Method in brief: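 This is an agonist-mode beta-lactamase reporter assay in HEK293 PPAR-gamma-UAS-bla cells with 1% charcoal/dextran FBS. Compound titrations ran 16 h at 37 C before CCF4 detection. EC50 and efficacy are Hill fits scaled to 2 uM rosiglitazone (100%) and DMSO basal.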

[13] = biological target: Vitamin D3 receptor (Homo sapiens) (UniProt P11473); experiment: qHTS assay for small molecule antagonists of vitamin D receptor signaling (AID 588541; calls by dose curve;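 further: receptor activated by calcitriol during compound treatment; on the % scale 0 is the no-effect control and ±100 the full control effect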); details: HEK293T VDR-UAS-bla, beta-lactamase ratio, antagonist mode; series mostly up to 76.7 µM
Chain of Vitamin D3 receptor (Homo sapiens) (P11473 whole entry, looked up): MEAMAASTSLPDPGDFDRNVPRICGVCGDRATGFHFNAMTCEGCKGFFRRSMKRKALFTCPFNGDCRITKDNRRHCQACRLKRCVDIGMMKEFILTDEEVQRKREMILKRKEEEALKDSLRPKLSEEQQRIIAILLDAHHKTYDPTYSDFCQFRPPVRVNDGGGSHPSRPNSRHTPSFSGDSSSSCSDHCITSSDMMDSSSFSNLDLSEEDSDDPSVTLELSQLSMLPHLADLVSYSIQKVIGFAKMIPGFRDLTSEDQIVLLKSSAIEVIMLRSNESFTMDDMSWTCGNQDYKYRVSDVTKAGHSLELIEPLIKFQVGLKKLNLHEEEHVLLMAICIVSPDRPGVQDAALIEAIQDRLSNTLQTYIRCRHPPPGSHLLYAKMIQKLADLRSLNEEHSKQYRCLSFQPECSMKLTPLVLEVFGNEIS
Method in brief: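 VDR-UAS-bla HEK293T cells in 2% charcoal-stripped FBS were stimulated with 1-alpha,25-dihydroxyvitamin D3 (3 nM final) plus compound for 16 h at 37 C. The beta-lactamase CCF4 readout was normalized to 50 nM agonist and DMSO, and Hill fits gave IC50.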

[14] = qHTS assay for small molecule activators of the nuclear factor-kappa B (NF-kB) signaling pathway (AID 651749; active means well fitted activation curve with a large enough effect in the signal ratio; the % refers to the signal ratio; further: % of control where 0% means no effect); details: NF-kB-bla ME-180 cells, beta-lactamase FRET ratio, 16 h; stronger effect = higher value
Method in brief: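 NF-kB-bla ME-180 cells, 2,000/well; 23 nL compound or DMSO pinned; 16 hr, 37C/5% CO2; beta-lactamase FRET read-out.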

[15] = Cell Viability - H-4-II-E (AID 543); details: H-4-II-E rat hepatoma viability; series mostly up to 92.2 µM;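 further: cells exposed to compound for 40 hours; on the % scale 0 is the no-effect control and ±100 the full control effect; nearly all actives have a fitted effect of over 35% in size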
Method in brief: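 qHTS, rat hepatoma H-4-II-E, 1500 cells/well; 40 hr compound exposure, 37 °C; CellTiter-Glo ATP luminescence after 20 min RT; AC50 by standard Hill fit.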

[16] = Cell Viability - Renal Proximal Tubule (AID 545); details: renal proximal tubule cells viability; series mostly up to 91.7 µM;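 further: cells exposed to compound for 40 hours; nearly all actives have a fitted effect of over 40% in size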
Method in brief: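 Rat kidney proximal tubule cells, freshly isolated; 1000 cells/well, 5 hr settle, compound 40 hr 37 °C. CellTiter-Glo 20 min RT, luminescence read. AC50 by standard Hill fit.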

[17] = Cell Viability - Mesenchymal (AID 546); details: mesenchymal cells viability, qHTS; series mostly up to 91.7 µM;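 further: cells exposed to compound for 40 hours before reading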
Method in brief: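 Human renal mesenchymal cells (glomerulus-derived), 1000 cells/well, 5 hr 37 °C pre-incubation; compound 40 hr, 37 °C; CellTiter-Glo, 20 min RT; luminescence; AC50 via Hill equation.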

[18] = qHTS assay for small molecule disruptors of the mitochondrial membrane potential - 5 hr assay (AID 651755; calls by dose curve; further: on the % scale 0 is the no-effect control and ±100 the full control effect; nearly all actives have a fitted effect of over 40% in size); details: JC-1-type ratio dye; series mostly up to 92.2 µM
Method in brief: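 Read-out: ratiometric Mito-MPS fluorescence, green monomer (ex 490/em 535) vs red mitochondrial aggregate (ex 540/em 590). HepG2 cells treated 5 hr at 37C before 30 min dye loading.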

[19] = biological target: Nuclear receptor subfamily 1 group I member 2 (Rattus norvegicus) (UniProt Q9R1A7); experiment: qHTS assay for small molecule activators of the rat pregnane X receptor (rPXR) signaling pathway (AID 651751; call rule not given here; further: 0% is about no effect); details: rPXR reporter cells, luciferase (One-Glo), 24 h
Chain of Nuclear receptor subfamily 1 group I member 2 (Rattus norvegicus) (Q9R1A7 whole entry, looked up): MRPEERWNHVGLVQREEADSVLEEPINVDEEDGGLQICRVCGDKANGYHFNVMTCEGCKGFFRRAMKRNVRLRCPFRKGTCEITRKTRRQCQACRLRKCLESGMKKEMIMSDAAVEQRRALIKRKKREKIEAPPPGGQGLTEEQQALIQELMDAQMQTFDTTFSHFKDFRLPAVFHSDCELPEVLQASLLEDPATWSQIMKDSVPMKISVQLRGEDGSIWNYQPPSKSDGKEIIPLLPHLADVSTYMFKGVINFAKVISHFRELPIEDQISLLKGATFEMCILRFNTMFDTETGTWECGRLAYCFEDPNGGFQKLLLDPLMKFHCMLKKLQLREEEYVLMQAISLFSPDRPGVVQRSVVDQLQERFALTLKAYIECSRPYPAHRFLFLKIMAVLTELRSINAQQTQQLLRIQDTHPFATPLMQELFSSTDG

[20] = Cell Viability - LYMP1-003 - Assay at 40 hr (AID 964); details: LYMP1-003 lymphoblastoid viability; series mostly up to 92.2 µM; further: on the % scale 0 is the no-effect control and ±100 the full control effect; nearly all actives have a fitted effect of over 60% in size
Method in brief: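 LYMP1-003 lymphoblastoid cells, 2500/well; 5 hr preincubation, 40 hr compound exposure, 37 C; CellTiter-Glo 30 min RT; luminescence; Hill-fit AC50. Positive control tetraoctylammonium bromide.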

Cc1cc(N=Nc2ccccc2C)ccc1N
inactive: Potency [1] > 92 µM | caspase-3 activation [2] 2.76% | Potency [3] | Potency [4] | Potency [5] | Potency [6] | Potency [7] | Potency [8] | Potency [9] | Potency [10] | activation [11] -7.11% | outcome [12] | outcome [13] | activation [14] -0.0756% and -0.721%

C(CCOCC1CO1)COCC1CO1 (stereo not given)
inactive: Potency [15] | outcome [16] | Potency [17] | caspase-3 activation [2] 15.1% | Potency [3] | Potency [5] | Potency [6] | Potency [7] | Potency [8] | Potency [9] | activation [11] -0.372% | outcome [13] | activation [14] 0.765% | Potency [18] | max response [19] 2.78%

Cc1cccc(N)c1C
inactive: Potency [1] > 92 µM | Potency [15] | outcome [16] | Potency [17] | caspase-3 activation [2] 0.961% | Potency [3] | Potency [4] | Potency [5] | Potency [6] | Potency [7] | Potency [10] | outcome [12] | outcome [13] | activation [14] -0.847% | Potency [18] | max response [19] -0.698%

CC(C)(COCC1CO1)COCC1CO1 (stereo not given)
inactive: Potency [15] | Potency [17] | caspase-3 activation [2] 14.4% | Potency [3] | Potency [20] | Potency [5] | Potency [7] | Potency [8] | Potency [9] | Potency [10] | outcome [12] | outcome [13] | activation [14] 0.814% | Potency [18] | max response [19] 1.93%

CC[N+](=O)[O-]
inactive: Potency [1] > 92 µM | Potency [15] | outcome [16] | Potency [17] | Potency [3] | Potency [20] | Potency [5] | Potency [6] | Potency [7] | Potency [8] | Potency [9] | Potency [10] | activation [11] 5.8% | outcome [12] | outcome [13] | activation [14] 1.19% | Potency [18] | max response [19] -6.68%

Nc1ccc(Cc2ccc(N)c(Cl)c2)cc1Cl
inactive: Potency [1] > 92 µM | Potency [17] | caspase-3 activation [2] 25.3% | Potency [20] | Potency [4] | Potency [5] | Potency [6] | Potency [7] | Potency [9] | Potency [10] | activation [11] -1.55% | outcome [12] | outcome [13] | Potency [18]

Brc1ccc(Oc2ccc(Br)cc2Br)c(Br)c1
inactive: Potency [1] > 92 µM | Potency [15] | outcome [16] | Potency [17] | Potency [3] | Potency [4] | Potency [5] | Potency [7] | Potency [8] | Potency [10] | outcome [13] | activation [14] 0.581% | Potency [18]
